# Reference: the supplement of paper PMC12645437, “Orthogonal IMiD-Degron Pairs Induce Selective Protein Degradation in Cells” (ACS Chemical Biology, 2025)
# In all, about 8,300 sequences were measured (“log2 fold change of degron read counts, EGFP-low vs EGFP+ sorted cells (limma voom), compound-induced degradation”: median about -1.1, highest 2% from about 3.2 on). This excerpt belongs to a sample that is enriched for the highest values.
# T1: CRBN, Q96SW2
# T1 chain: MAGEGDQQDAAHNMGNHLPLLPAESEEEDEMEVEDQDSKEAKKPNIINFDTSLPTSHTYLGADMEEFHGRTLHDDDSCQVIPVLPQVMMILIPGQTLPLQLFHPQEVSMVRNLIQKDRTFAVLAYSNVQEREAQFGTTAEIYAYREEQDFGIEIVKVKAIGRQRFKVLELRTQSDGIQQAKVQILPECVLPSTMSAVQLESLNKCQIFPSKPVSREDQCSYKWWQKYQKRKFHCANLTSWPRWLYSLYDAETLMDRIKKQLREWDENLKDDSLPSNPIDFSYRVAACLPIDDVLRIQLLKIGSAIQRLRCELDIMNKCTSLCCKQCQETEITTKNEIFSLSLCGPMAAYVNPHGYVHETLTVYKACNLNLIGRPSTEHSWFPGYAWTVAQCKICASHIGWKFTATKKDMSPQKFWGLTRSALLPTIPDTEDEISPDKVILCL
# Target: T1, CRBN, Q96SW2
# Assay: log2 fold change of degron read counts, EGFP-low vs EGFP+ sorted cells (limma voom), compound-induced degradation; higher = more compound-induced degradation of the degron-EGFP fusion; degrons are variants of IKZF1/3 zinc finger 2; compound dose not given here
# Settings: Jurkat, 18 h
# [1] = compound: compound 19 (5-tert-butyl-thalidomide)
# [2] = compound: compound 22 (5-morpholino-thalidomide)
# [3] = compound: compound 33 (diphenyl IMiD analogue)
# 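Also: pooled lentiviral library of zinc finger degron-EGFP fusions in mCherry-positive Jurkat cells, FACS-sorted after compound exposure, with degron abundance counted by next-generation sequencing.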
Sequence,log2 fold change of degron read counts [1],log2 fold change of degron read counts [2],log2 fold change of degron read counts [3],log2 fold change of degron read counts (compound: thalidomide)
"FICPICGHQFTQKGNLLRHIKL [46F_47I_49P_50I_52G_53H_54Q_55F_67L_, Q9UKT9]",-2.44,-2.12,-1.5,-1.12
"FGCDVCGAMFTQKGNLLRHIKL [46F_47G_49D_50V_52G_53A_54M_55F_67L_, Q9UKT9]",0.868,-0.562,-0.229,-1.8
"FTCPICGREFTQKGNLLRHIKL [46F_47T_49P_50I_52G_53R_54E_55F_67L_, Q9UKT9]",-1.73,-0.622,-0.517,0.583
"FLCNQCGHMFTQKGNLLRHIKL [46F_47L_49N_50Q_52G_53H_54M_55F_67L_, Q9UKT9]",-2.55,-2.97,-3.4,-2.9
"FKCEQCGAQFTQKGNLLRHIKL [46F_47K_49E_50Q_52G_53A_54Q_55F_67L_, Q9UKT9]",-2.76,-3.28,-3.17,-2.41
"FSCPICGHEFTQKGNLLRHIKL [46F_47S_49P_50I_52G_53H_54E_55F_67L_, Q9UKT9]",-2.38,-3.52,-2.42,-2.6
"LICNQCGFPCTQKGNLLRHIKL [46L_47I_49N_50Q_52G_53F_54P_55C_67L_, Q9UKT9]",-2.14,-2.53,-2.15,-1.65
"FMCNICGAWFTQKGNLLRHIKL [46F_47M_49N_50I_52G_53A_54W_55F_67L_, Q9UKT9]",-1.88,-2.01,-0.0323,-1.08
"FRCEICGAEFTQKGNLLRHIKL [46F_47R_49E_50I_52G_53A_54E_55F_67L_, Q9UKT9]",-0.6,-0.629,1.71,1.31
"FCCEICGAEFTQKGNLLRHIKL [46F_47C_49E_50I_52G_53A_54E_55F_67L_, Q9UKT9]",1.77,1.26,0.921,1.54
"FQCEICGAEFTQKGNLLRHIKL [46F_47Q_49E_50I_52G_53A_54E_55F_67L_, Q9UKT9]",1.15,1.54,1.73,3.53
"FACEICGAEFTQKGNLLRHIKL [46F_47A_49E_50I_52G_53A_54E_55F_67L_, Q9UKT9]",2.52,1.11,-1.05,-0.214
"FYCEICGAEFTQKGNLLRHIKL [46F_47Y_49E_50I_52G_53A_54E_55F_67L_, Q9UKT9]",3.55,3.26,2.06,0.377
"FNCEICGAEFTQKGNLLRHIKL [46F_47N_49E_50I_52G_53A_54E_55F_67L_, Q9UKT9]",1.62,-0.794,-0.586,-0.166
"FTCDVCGATFTQKGNLLRHIKL [46F_47T_49D_50V_52G_53A_54T_55F_67L_, Q9UKT9]",-1.33,0.301,0.357,0.358
"FHCPICGRLFTQKGNLLRHIKL [46F_47H_49P_50I_52G_53R_54L_55F_67L_, Q9UKT9]",-0.285,-0.232,0.531,-0.155
"FLCEICGAAFTQKGNLLRHIKL [46F_47L_49E_50I_52G_53A_54A_55F_67L_, Q9UKT9]",2.02,0.295,1.47,1.59
"FFCEICGAAFTQKGNLLRHIKL [46F_47F_49E_50I_52G_53A_54A_55F_67L_, Q9UKT9]",3.55,3.64,2.55,1.87
"FECEICGAAFTQKGNLLRHIKL [46F_47E_49E_50I_52G_53A_54A_55F_67L_, Q9UKT9]",2.86,-0.833,2.05,2.53
"FGCEICGAAFTQKGNLLRHIKL [46F_47G_49E_50I_52G_53A_54A_55F_67L_, Q9UKT9]",3.04,2.59,2.15,1.39
"FRCEICGAAFTQKGNLLRHIKL [46F_47R_49E_50I_52G_53A_54A_55F_67L_, Q9UKT9]",2.72,2.37,2.62,2.49
"FHCEICGAAFTQKGNLLRHIKL [46F_47H_49E_50I_52G_53A_54A_55F_67L_, Q9UKT9]",3.24,3,1.87,0.773
"FDCEICGAAFTQKGNLLRHIKL [46F_47D_49E_50I_52G_53A_54A_55F_67L_, Q9UKT9]",2.61,0.418,0.792,1.38
"FACEICGAAFTQKGNLLRHIKL [46F_47A_49E_50I_52G_53A_54A_55F_67L_, Q9UKT9]",3.9,3.03,1.11,1.38
"FMCEICGAAFTQKGNLLRHIKL [46F_47M_49E_50I_52G_53A_54A_55F_67L_, Q9UKT9]",2.64,2.45,3.19,2.46
"FWCEICGAAFTQKGNLLRHIKL [46F_47W_49E_50I_52G_53A_54A_55F_67L_, Q9UKT9]",3.77,3.83,2.67,1.57
"FACPICGALFTQKGNLLRHIKL [46F_47A_49P_50I_52G_53A_54L_55F_67L_, Q9UKT9]",1.68,-0.526,0.427,-0.353
"FRCNICGAVFTQKGNLLRHIKL [46F_47R_49N_50I_52G_53A_54V_55F_67L_, Q9UKT9]",-1.72,-0.828,0.967,0.628
